# An excerpt weighted towards active compounds, which were near 4.6% of everything screened.
# TRHR agonist: activates the human TRH receptor; activation, % at 2 µM; TRHR cells, calcium flux fluo-8, FDSS agonist mode; AID 493084; actives 0.18% (n = 360,000); P34981; further: 0% is about no effect
#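 TRHR-expressing cells, plated overnight in medium with 10% serum, were loaded with fluo-8 calcium dye at room temperature. After a 10 s baseline, library compound was pin-added and calcium release was recorded kinetically (ex 480/em 530) as agonist response.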
# D1 ag: human D1 receptor agonism; activation, % at 2 µM; HEK293 T-REx D1 cells, calcium flux, agonist mode; actives 1% (n = 360,000); further: 0% is about no effect
# Target sequence (P21728 whole entry, looked up): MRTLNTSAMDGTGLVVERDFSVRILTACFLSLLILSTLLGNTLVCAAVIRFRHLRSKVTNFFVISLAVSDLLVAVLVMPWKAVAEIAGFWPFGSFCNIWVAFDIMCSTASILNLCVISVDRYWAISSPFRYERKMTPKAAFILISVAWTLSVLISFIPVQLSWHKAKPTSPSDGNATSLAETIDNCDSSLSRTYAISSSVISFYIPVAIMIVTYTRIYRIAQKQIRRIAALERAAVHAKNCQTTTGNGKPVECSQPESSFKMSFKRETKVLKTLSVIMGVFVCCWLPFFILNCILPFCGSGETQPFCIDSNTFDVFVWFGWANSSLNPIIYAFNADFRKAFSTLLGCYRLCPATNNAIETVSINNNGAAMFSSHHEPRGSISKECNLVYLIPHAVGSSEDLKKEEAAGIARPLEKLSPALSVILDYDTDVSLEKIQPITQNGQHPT
#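 Agonism was scored from calcium flux recorded over 180 s (1 read/s) after pintool compound addition, following a 10-cycle baseline. Cells were inducible force-coupled HEK293 TREx D1, plated overnight at 30 C and loaded with no-wash calcium dye.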
# TRHR PAM: TRH receptor (human) allosteric enhancement | P34981 | TRHR cells, fluo-8 calcium fluorescence, EC20 TRH enhancement | enhancement, % at 2 µM | actives 0.66% (n = 360,000); in the data active means enhancement above about 30%; further: 0% is about no effect
#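 TRHR-expressing cells loaded with fluo-8 calcium dye were read kinetically (ex 480/em 530) during compound addition, then stimulated with an EC20 of TRH (10 nM final). Enhancement of the Gq-mediated intracellular calcium response was scored.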
# D1 antag: antagonists of human D1 dopamine receptor | P21728 | HEK293 TREx D1 cells, calcium flux, dopamine EC80; hits give low values | activity change, negative = inhibition, % at 10 µM | actives 3.2% (n = 360,000); in the data active means activity change below about -30%; further: on the % scale 0 is the no-effect control and ±100 the full control effect
#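 Inducible Hek293 Trex D1 cells (tetracycline, overnight, 30 C). Calcium dye 30–90 min RT. Antagonist mode: EC80 dopamine added after 180 s compound read.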
# D1 potentiator: enhances dopamine response at the human D1 receptor; P21728; HEK293 TREx D1 cells, calcium flux, dopamine EC20 potentiation; potentiation, % at 10 µM; actives 0.036% (n = 360,000); AID 504651; in the data active means potentiation above about 30%; further: 0% is about no effect
# * hit, by the source's call; . = not tested or not shown; ! = repeats disagree. Unless noted, no stated cut-off is given here; in the data, active means activation above about 30%; inactive means the rest.
SMILES,TRHR agonist,D1 ag,TRHR PAM,D1 antag,D1 potentiator
Cc1ccc(CN2CCN(CC(=O)NC(C)c3ccc4c(c3)OCCO4)C2=O)cc1 (stereo not given),0,44*,-6,-11,.
Cc1cc(C)c(S(=O)(=O)NCCC2CCCN2C)c(C)c1 (stereo not given),0,6,-5,-30*,-10
O=C(NCCCc1nc2ccccc2n1Cc1ccc(Cl)cc1)c1ccco1,-1,81*,8,-31*,-2
COc1cc(CN2CCc3ccc(NC(=O)CCc4ccccc4OC)cc3C2)ccc1O,0,10,1,-10,-8
Cc1ccc(C(=O)/C=C\C(=O)c2ccc(C)cc2)cc1,1,2,3,-38*,-10
Cc1ccc(NC(=O)CCS(=O)(=O)c2ccc(Br)s2)cc1,-1,4,-2,-53*,-8
CCCCc1ccc(C(=O)Nc2ccc3nc(N4CCN(CC)CC4)cc(C)c3c2)cc1,0,5,-1,-59*,-1
N/C(=N\OC(=O)COc1ccccc1Cl)c1ccccn1,0,3,1,-14,0
Cc1cc2c(s1)c1cnn(Cc3ccc(C(C)C)cc3)c(=O)c1n2C,-1,4,1,2,-5
COc1ccc(S(=O)(=O)n2nc(-c3ccco3)nc2NCc2ccc(C(C)C)cc2)cc1,2,7,-6,6,-1
O=C(C1CCC(=O)N(C2CC2)C1)N1CCC(Oc2cccc(F)c2)CC1 (stereo not given),1,-1,3,-37*,-6
Clc1ccc(CSc2nc3ncccc3[nH]2)cc1,0,2,-1,-8,-2
Cc1ccc(S(=O)(=O)NCC(=O)NCCc2c[nH]c3ccccc23)cc1C,-1,0,34*,-1,-3
CCOC(=O)c1oc2ccc(CNC(C)(C)C)c(Cl)c2c1C,1,1,-1,-52*,-14
Cc1nn(C)c(=O)c(N)c1-c1cc(-c2ccc(Cl)c(Cl)c2)n[nH]1,0,8,-2,-47*,-4
O=C(NCc1ccc(Cl)cc1)c1ccc(CSCc2cccc(Cl)c2)o1,3,39*,-4,-16,-4
O=C(Nc1ccccc1C(=O)N/N=C/c1ccncc1)c1ccccc1,0,3,0,-32*,-11
O=C(O)CSCCc1ccccn1,0,0,-20,-82*,-7
Cc1c(CNC2CCCCC2)c(C(=O)O)c(C)n1Cc1ccccc1F,1,-1,-1,-3,0
Cc1cc(N2CCN(C)CC2)nc2ccc(NC(=O)Nc3ccc(Cl)cc3)cc12,1,18,3,-15,-5
Cn1c2cc(S(C)(=O)=O)sc2c2cnn(Cc3ccccc3F)c(=O)c21,0,7,1,-24,18
CC1CN(C(=O)COC(=O)CSc2ccc(C(N)=O)cc2[N+](=O)[O-])CC(C)O1 (stereo not given),0,2,5,4,8
CCc1ccc(CNC(=O)c2cc(=O)[nH]c3ccc(S(=O)(=O)N4CCCCC4)cc23)cc1,-1,-2,-3,-1,2
Cc1cc(-c2ccc(Cl)cc2Cl)c(C#N)c(=O)[nH]1,-1,31*,3,4,0
COCCNC(=O)C1CC2Cn3c(nc4cc(C)c(C)cc43)C2N1C (stereo not given),0,1,-11,-78*,-9
SMILES,TRHR agonist,D1 ag,TRHR PAM,D1 antag,D1 potentiator
CCOC(=O)c1ccccc1NC1c2ccccc2C(=O)N1C1CCN(C(=O)OCC)CC1 (stereo not given),0,12,5,3,2
Cc1cc(CN2CCN(c3ccccc3F)CC2)cs1,0,0,-1,-58*,-8
CN1CCCN(C(=O)CSc2ccccc2)CC1,0,-2,31*,30,-5
O=C(Nc1ccc2nc(SCC(=O)N3CCOCC3)sc2c1)c1ccc(Cl)cc1,0,4,-2,-38*,-2
COc1ccc(Cl)cc1NC(=O)CCN1C(=O)C2CC=CCC2C1=O (stereo not given),-1,3,0,2,-1
Cc1cc2c(s1)c1cnn(Cc3cccc(Br)c3)c(=O)c1n2C,-2,-1,1,-13,1
CC(C)CNC(=O)N1CCN(S(=O)(=O)c2ccc3c(ccn3C)c2)CC1,-1,1,-2,-8,0
O=S(=O)(Nc1c(Br)cc(Br)c2cccnc12)C1CC1,-3,-1,-4,12,20
COc1ccc(O)c(C(=O)c2cnc3onc(C)c3c2)c1,-1,1,-5,-39*,-3
COc1cc(/C=C2\SC(=S)N(NC(=O)c3ccccc3OC)C2=O)ccc1O,29,49*,7,-7,10
Cc1ccc(C)c(NC(=O)C2CCN(S(=O)(=O)c3c(C)noc3/C=C/c3cccs3)CC2)c1,2,3,-8,-1,4
Cc1ccc(Cl)cc1NC(=O)N1CCN(C)c2ncccc21,2,4,2,-4,0
N#Cc1c(-c2ccccc2)cc(C2CC2)nc1N,-1,31*,5,-12,-8
Cc1c(Cl)cccc1NC(=O)CSc1ncccc1C(=O)Oc1ccccc1Cl,1,7,5,27,-1
O=C(O)CCN1C(=O)C2C3c4ccccc4C(c4ccccc43)[C@@H]2C1=O (stereo not given in full),-1,3,-4,-31*,2
O=C(CSCc1c(F)cccc1F)Nc1ccccc1,0,1,0,-74*,-12
COCc1nn2cc(-c3ccc(C)cc3)nc2s1,-1,-1,0,3,1
COc1ccc(OC)c(NC(=O)CCCOc2cc(=O)n(C)c3ccccc23)c1,-1,-1,-2,-8,3
CCN(CC)S(=O)(=O)c1ccc2[nH]cc(C(=O)NCCC3=CCCCC3)c(=O)c2c1,-1,4,4,-34*,-10
Cc1nc2ccc(S(=O)(=O)NC(CC(C)C)C(=O)N3CCN(c4ccc(F)cc4)CC3)cc2s1 (stereo not given),0,2,23,2,0
O=C(NCc1cccnc1)c1cccc2c1C(=O)N(C1CCCCC1)C2,0,-1,7,-58*,-6

# Screening data deposited in PubChem by National Center for Advancing Translational Sciences (NCATS).
